Screening data (PubChem BioAssay)
NS1 function inh = qHTS Assay for Inhibitors of Influenza NS1 Protein Function. Potency, µM (titrated, usually from 46.1 µM). 270,000 compounds, 0.4% hits; also: actives are rising curves; nearly all actives have a fitted effect of over 50% in size
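Compounds were scored for reversing the slow growth caused by influenza A NS1 in S. cerevisiae, measured by optical density at 600 nm. Assay medium contained 2% galactose at pH 6.0; NS1-free yeast of the same strain were the positive control.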
Shiga inhibitor = A qHTS for Small Molecule Inhibitors of Shiga Toxin; Vero cells, Shiga toxin protein synthesis inhibition reporter; inhibition, % at 38.7 µM; 290,000 compounds, 9.2% hits; AID 2315, 2010; in the data active = inhibition mostly above about 28%, no sharp cut-off; inactive = mostly below about 43%
SARS PLpro yeast = qHTS of Yeast-based Assay for SARS-CoV PLP. AID 485353, 2010. 330,000 compounds, 0.19% hits. S. cerevisiae expressing SARS-CoV PLpro, growth rescue. Potency, µM (doses to about 32.9 µM), actives largely listed as activators; also: nearly all actives have a fitted effect of over 55% in size
CHX counter = Cycloheximide Counterscreen for Small Molecule Inhibitors of Shiga Toxin; cell reporter, cycloheximide protein synthesis inhibition counterscreen; max response, %; 300,000 compounds, 12% hits; AID 2314, 2010; in the data active = max response mostly above about 13%, no sharp cut-off; inactive = mostly below about 14%; also: read at 38.3 µM for the half of the compounds with a filed dose
Hits are given with their value; i = inactive; ? = inconclusive; nt = not tested or not shown. Only some compounds are listed: those with a hit (about 12% of all), similar ones and a draw of the others. Unless noted, calls follow the shape of the full dose curve.

SMILES | NS1 function inh | Shiga inhibitor | SARS PLpro yeast | CHX counter
CCC(C)c1ccccc1NC(=O)COC(=O)c1ccc2c(c1)S(=O)(=O)c1ccccc1C2=O (configuration not stated) | i | i | i | i
CCNC(=O)COc1ccc(CC)cc1 | i | 46 | i | 25
CCn1nc(C)c(/C=N/NC(=O)Cn2nc(C)cc2C)c1C | i | i | i | i
CC(C)(C)c1cc(NCc2ccccn2)n2ncc(-c3ccc(Cl)cc3)c2n1 | i | i | i | i
CCOC(=O)c1cc(COc2cc(Cl)cc(Cl)c2)on1 | i | i | i | i
CC1=CC(C)(C)Nc2ccc(OC(=O)CN3C(=O)c4ccccc4C3=O)cc21 | i | 55 | i | 35
O=C(NN1C(=O)c2ccccc2C1=O)C1C2CCCCC21 (configuration not stated) | i | i | i | 11
COC(=O)C(CN)c1c[nH]c2ccc(OC)cc12 (configuration not stated) | nt | i | nt | i
c1ccc2cc(C3N4CCCN34)ccc2c1 (configuration not stated) | nt | i | i | 24
Cc1[nH]c2ccccc2c(=O)c1CN(C)Cc1ccccc1 | i | i | i | 26.7
Clc1ccccc1-c1nc(-c2ccccc2)n[nH]1 | i | 125 | i | 53
CC(C)c1ccc(-c2c(NCCc3ccccc3)c(=O)c2=O)cc1 | i | i | i | i
Cc1cccc(C)c1OCc1cc(C(=O)NC2CCC2)no1 | i | 37 | i | 37
CC(=O)c1ccc(N2CCN(S(=O)(=O)c3cccc4nsnc34)CC2)cc1 | i | i | i | i
Cc1cc(C)n2nc(-c3ccc(Cl)cc3)cc2n1 | i | 100 | i | 43
O=c1cc(-c2ccccc2)[nH][nH]1 | ? | i | i | i
COc1c(C)cc(Br)cc1C(=O)Nc1ccc(N2CCN(S(C)(=O)=O)CC2)cc1 | i | i | i | i
Cc1ccc(CNCc2ccccc2Cl)cc1 | i | i | i | 16
O=C(Nc1ccccc1C(=O)N/N=C/c1ccncc1)c1ccccc1 | nt | i | i | i
C/C(=N/NC(=O)c1ccco1)c1cccc(NC(=O)c2ccc(C)o2)c1 | i | 122 | i | 41
O=C(NC(=S)N1CCCCC1CO)C12CC3CC(CC(C3)C1)C2 (configuration not stated) | i | i | i | i
O=C(NCCc1ccncc1)Nc1ccc(F)cc1 | i | i | i | i
O=C(CCC(=O)N1CCN(c2ccc(F)cc2)CC1)c1ccccc1 | i | i | i | 32.6
Cc1c(C(C)NC(=O)c2ccc3nc(Cc4ccccc4F)oc3c2)cnn1C (configuration not stated) | i | 36 | i | 34
COc1ccc(Nc2nccc(-c3ccc(C#N)cc3)n2)cc1 | i | i | i | i
SMILES | NS1 function inh | Shiga inhibitor | SARS PLpro yeast | CHX counter
CCOC(=O)C(C)Sc1nc(=O)n2cc(C)ccc2n1 (configuration not stated) | i | i | i | i
COC(=O)c1c(/N=C/N(C)C)sc2c1CCN(c1ncc(C(F)(F)F)cc1Cl)C2 | ? | i | i | 27.8
O=C(/C=C/c1ccccc1)NC(=S)Nc1cccnc1 | i | i | i | i
COc1ccc(/C=N/NC(=O)c2ccncc2)cc1OC | i | i | i | i
Cc1ccnn2cc3c(=O)n(C)c(=O)n(C)c3c12 | i | i | i | i
Cc1[nH]c2ccccc2c1C(=O)/C=C/c1ccccc1Cl | i | 81 | i | 40
COC(=O)Cc1ccc(NC(=S)NCCO)cc1 | i | i | i | i
CCCCc1c(O)nc(SCC(=O)N2CCCCC2)[nH]c1=O | i | i | i | 16.7
Cc1ccccc1N(C)S(=O)(=O)c1ccc2[nH]cc(C(=O)NCC3CCCO3)c(=O)c2c1 (configuration not stated) | i | i | i | i
O=c1c(Cl)c(N2CCN(c3ccc(F)cc3)CC2)cnn1-c1nc2ccccc2s1 | i | 75 | i | 39
O=C(NC1CC1)C1CCN(C2CCN(C(=O)CCOc3ccccc3)CC2)CC1 | i | i | i | i
COc1ccccc1NC(=O)c1ccccc1NC(=O)c1ccccn1 | nt | nt | i | nt
COc1ccc2sc(NC(=O)NC(=O)c3c(Cl)cccc3Cl)nc2c1 | i | i | i | 19
COC(=O)C1CN(C(=O)C(C)Oc2ccccc2Cl)c2ccccc2O1 (configuration not stated) | i | i | i | i
O=C(COc1ccccc1)NC1CCCCC1 | i | i | i | i
CCN(CC)c1ccc2cc(-c3nnc(-c4ccccc4)o3)c(=O)oc2c1 | i | 70.3 | i | 35.4
Cc1ccc(N2CCN(/N=C/c3ccncc3)CC2)cc1 | nt | i | i | i
Cc1[nH]n(C(N)=S)c(=O)c1N=Nc1ccc(Br)cc1 | i | 42.4 | i | 27.1
COc1cc(CCC(=O)OCC(=O)N2CCc3ccccc32)cc(OC)c1OC | i | i | i | i
CCc1cccc(NC(=O)c2cccc3c2C(=O)N(C2CCCCC2)C3)c1 | i | i | i | i
O=C(Nc1cccc(/C=C/c2ccccn2)c1)c1ccc(-n2cncn2)cc1 | nt | nt | i | nt
COC(=O)Cc1[nH]n(-c2nc3ccccc3s2)c(=O)c1C(C)=Nc1ccc(C)cc1 | i | 93 | i | 35
Cc1ccc(S(=O)(=O)N(CC(=O)N/N=C/c2ccccc2C(=O)O)c2cc(Cl)cc(Cl)c2)cc1 | i | i | i | i
Cn1c(=O)[nH]c(=O)c2cc(C(=O)c3cc(F)ccc3O)cnc21 | i | i | i | i
Cc1cc(C)nc(Nc2ccc(N3CCOCC3)cc2)n1 | i | i | i | 17.1
SMILES | NS1 function inh | Shiga inhibitor | SARS PLpro yeast | CHX counter
CC(=O)Cn1nnc2sc(-c3ccccc3)cc2c1=O | nt | 92.7 | i | 46.5
O=C(CSc1ncc(-c2ccccc2)[nH]1)Nc1ccccc1 | i | i | i | i
Cc1ccc(C2=NN3C(=O)c4ccccc4C3C2)cc1 (configuration not stated) | i | 56.6 | i | 55.3
O=C(NCc1cccnc1)Nc1ccc(Cl)cc1 | i | i | i | 18
COc1cc(C(=O)NCC2CCCN2S(=O)(=O)c2cccs2)cc(OC)c1OC (configuration not stated) | nt | nt | i | nt
Cc1ccc(S(C)(=O)=NC(=O)c2cc(C)on2)cc1 (configuration not stated) | i | i | i | i
O=C(NCc1ccco1)c1ccc(Oc2ccccc2)cc1 | i | 75.7 | i | 54.5
Clc1ccc(CN2CCN(/N=C/c3ccco3)CC2)cc1 | i | i | i | 19
O=C(Cn1nnc(-c2ccccc2)n1)N1CCCCC1 | i | 47 | i | 38
CC(C)C(=O)Nc1nnc(CCN2CCCCC2)s1 | i | i | i | i
COc1cc(NC(=O)c2cc3ccccc3cc2O)c(OC)cc1Cl | i | 63 | i | 19
COc1cccc(/C=N/NC(=O)c2cnccn2)c1O | i | 89 | i | 37
CCOc1ccccc1N(CC(=O)NC1CCCC1)S(=O)(=O)c1ccc(C)cc1 | i | i | i | i
O=C(CCCSc1nc2ccccc2s1)NCc1ccco1 | i | i | i | 16
O=C(NCCc1cccs1)C1CC(c2ccc([N+](=O)[O-])cc2)=NO1 (configuration not stated) | i | 77.4 | i | 59.4
Cc1cccc(-n2c(C)c(C)c3c(N)ncnc32)c1 | i | i | i | 19.5
CN(C)c1ccc(C(CNC(=O)c2cccs2)N(C)C)cc1 (configuration not stated) | i | 50.6 | i | 50.3
COc1ccc(C(=O)N/C(N)=N/c2nc3ccccc3o2)cc1 | i | i | i | i
COc1cc2ccccc2cc1C(=O)NC(=S)Nc1ccc(C(=O)O)cc1 | i | i | i | i
O=S(=O)(Nc1ccc2c(c1)nc1n2CCOC1)c1ccc(Cl)cc1 | i | i | i | i
COc1ccccc1NC(=O)CN1CCN(C(=O)C2CCCO2)CC1 (configuration not stated) | i | i | i | i
CC(C)c1ccc(NC(=O)N2CCc3ccccc3C2)cc1 | nt | 96 | i | 42
O=C(CSCc1ccc(Br)cc1)N1CCOCC1 | i | 64 | i | 31
